Our source for the inhibition values is PubChem BioAssay AID449762 (Southern Research Specialized Biocontainment Screening …, 2010).

Screen size: about 330,000 compounds; about 1,900 (0.58%) were called active. Another 4% or so got no clear call; they are omitted. Rule as the data show it: inconclusive = inhibition above about 70% without an active follow-up result; inactive = below that. A selection follows. Measured potencies and affinities stand elsewhere.

The nature of the experiment: M. tuberculosis growth inhibition, HTS (AID 449762).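 Also: bacterial growth assessed after seven days of incubation.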 The note with it: M. tuberculosis H37Rv growth inhibition, 7H9 media; at 25 µM; active compounds read high.
On to `O=C(CSc1nnc2c(n1)[nH]c1ccccc12)Nc1ccc2c(c1)OCO2`, for which the inhibition was 0.35% (inactive).
Next, `COc1cc(CC(=O)N/N=C/c2ccc([N+](=O)[O-])cc2)c([N+](=O)[O-])cc1OC`: 2.69% (inactive); `CCSc1nnc(NC(=O)CCCOc2ccc(C)cc2)s1`: 1.29% (inactive).
As for `CCC(C)NC(=S)Nc1ccc(F)cc1` (stereo not drawn), the inhibition is -4.81% (inactive).
Next, `CCC(C)NS(=O)(=O)c1ccc(NS(C)(=O)=O)cc1` (stereo not drawn): 4.07% (inactive); `O=C(Cc1cccs1)NCc1cccc(CNC(=O)Cc2cccs2)c1`: 1.18% (inactive).
Next, `COc1ccc(C2NCc3ccccc3-n3cccc32)cc1` (stereo not drawn): -8.78% (inactive); `N#Cc1ccc(C(=O)NCCCSc2ccccc2)cc1`: -3.48% (inactive).
`CCC(C)N1CC(=O)N2C(c3ccc(OC)cc3OC)c3[nH]c4ccccc4c3C[C@H]2C1=O` (stereo partly drawn): the inhibition was 6.67% (inactive).
Next, `CCOc1ccc(OCCC(=O)OCC(=O)NC2CCCC2)cc1`: 4.34% (inactive).
Next, `CCCn1c(C(C)Nc2nc(-c3ccc(C)cc3)cs2)nc2cc(Cl)c(N3CCCCC3)cc21` (stereo not drawn): 44.2% (inactive).
Next, `COc1ccc(-c2csc(NC(C)c3nc4cc(Cl)c(Cl)cc4n3CCCO)n2)cc1` (stereo not drawn): 35.7% (inactive); `COc1ccc(OC)c(-c2cc(C3CCN(C(=O)OC(C)(C)C)CC3)[nH]n2)c1`: -1.26% (inactive).
In the case of `CC(C)(C)OC(=O)N1CCC(c2cc(-c3cccs3)n[nH]2)CC1`, the inhibition was 10.2% (inactive).
For `CCOC(=O)CN1CCC(c2cc(-c3ccc(Cl)cc3)n[nH]2)CC1`, the inhibition was 0.17% (inactive).
In the case of `COc1ccc(-c2cc(C3CCN(Cc4ccc([N+](=O)[O-])cc4)CC3)[nH]n2)cc1`, the inhibition was 39.6% (inactive).
Take `Cc1ccc(CN2CCC(c3cc(-c4cccs4)n[nH]3)CC2)cc1`: the inhibition is 42.8% (inactive).
Next, `COc1ccc(-c2cc(C3CCN(CC(O)C(F)(F)F)CC3)[nH]n2)cc1` (stereo not drawn): 7.78% (inactive); `CCCCCOc1ccc(CSc2ncn[nH]2)cc1`: 29.4% (inactive); `COc1cccc(CN2C(=O)C(C)Oc3ccccc32)c1` (stereo not drawn): -3.69% (inactive).
Next, `O=C(CSc1nncc2ccccc12)N1CCOCC1`: -0.48% (inactive); `O=C1COc2ccc(S(=O)(=O)CCC(=O)N3CCN(c4ccccc4)CC3)cc2N1`: -9.62% (inactive); `O=C(NCCN1CCOCC1)c1ccc(Cl)nc1Cl`: -1.1% (inactive).
The result for `CN(CCOc1ccccc1)Cc1nc2cc(Cl)ccc2c(=O)[nH]1` reads 58.8% (inactive); that for `CC(c1nc2ccccc2c(=O)[nH]1)N(C)c1ccc2ccccc2c1` (stereo not drawn), -13.1% (inactive).
Take `CCC(Sc1nc(C)cc(=O)[nH]1)C(=O)Nc1ccc(Cl)cn1` (stereo not drawn): the inhibition is -1.49% (inactive).
The result for `COc1ccc(CCN(C(=O)c2cccc(F)c2)C2CC(=O)N(c3ccc(OC)cc3)C2=O)cc1` (stereo not drawn) reads 2.05% (inactive); that for `CCN(CC(=O)Nc1c(F)cccc1F)C(=O)CCCc1nc2ccccc2c(=O)[nH]1`, 5.24% (inactive).
Take `Cc1cccc(CCNC(=O)CC2C(=O)NCCN2CC2CCCCC2)n1` (stereo not drawn): the inhibition is 0.82% (inactive).
For the compound `CCOC(=O)c1c(NC(=O)CSc2nc3ccccc3[nH]2)sc2c1CC(C)(C)NC2(C)C`, the inhibition was 35.9% (inactive).
Next, `CCOC(=O)c1c(NC(=O)CSc2ncccn2)sc2c1CC(C)(C)NC2(C)C`: 8.68% (inactive); `O=C(O)CC(Cc1ccc(Cl)cc1)C(=O)NCc1ccccc1` (stereo not drawn): -1.83% (inactive); `O=C(O)c1cnn(-c2nc(-c3cccc(F)c3)cs2)c1C(F)(F)F`: -9.37% (inactive).
Next, `CCCNC(=O)c1ccccc1NC(=O)Nc1ccccc1C`: -3.01% (inactive); `COc1ccc2cc1Oc1ccc(cc1)C[C@H]1c3cc(c(OC)cc3CCN1C)Oc1c(OC)c(OC)cc3c1[C@H](C2)N(C)CC3`: -2.74% (inactive).
The result for `COc1ccc2cc1Oc1ccc(cc1)CC1c3c(cc(OC)c4c3Oc3cc5c(cc3O4)CCNC5C2)CCN1C` (stereo not drawn) reads 2.26% (inactive); that for `COc1ccc(NC(=O)C2CCCO2)cc1Cl` (stereo not drawn), 55.9% (inactive); that for `COc1cc(C(=O)NCCOc2ccc(Cl)cc2)ccc1OCc1c(C)noc1C`, -3.72% (inactive).
As to `CCCC(=O)Nc1ccc2c(c1)nc(CN1CCCC1)n2C`, the inhibition is -1.98% (inactive).
As for `Cc1cc(C)n2nc(C(=O)OC(C)C(=O)c3ccccc3)nc2n1` (stereo not drawn), the inhibition is 7.53% (inactive).
As to `Cc1ccc(-c2cc(C(=O)NCCCn3ccnc3)c3cc(Br)ccc3n2)o1`, the inhibition is 4.01% (inactive).
Regarding `O=C(NCCCn1ccnc1)c1cc(-c2cccnc2)nc2ccc(Br)cc12`, the inhibition was 4.38% (inactive).
The result for `COc1ccc(OCC(O)Cn2c(N)nc3c2c(=O)[nH]c(=O)n3C)cc1` (stereo not drawn) reads -6.1% (inactive); that for `Cc1cc(C(=O)Nc2sc3c(c2C#N)CCC(C(C)(C)C)C3)no1` (stereo not drawn), -1.37% (inactive).
The result for `CC1CCc2sc(-c3n[nH]c(=S)o3)cc2C1` (stereo not drawn) reads 4.83% (inactive).
Regarding `Cc1[nH]c(C(=O)N/N=C/c2ccc(C(=O)O)cc2)c(C)c1C(=O)N/N=C/c1ccc(C(=O)O)cc1`, the inhibition is 2.47% (inactive).
The result for `N/C(=N\OC(=O)N1c2ccccc2Sc2ccccc21)c1ccc(Br)cc1` reads -4.44% (inactive); that for `CCOC(=O)N1c2ccccc2Sc2ccccc21`, 10.8% (inactive).
Next, `O=C(O)C(Cc1cnc[nH]1)NS(=O)(=O)c1ccc(Cl)cc1` (stereo not drawn): 0.91% (inactive); `CN1CCN(C(=S)c2ccc(N(C)C)cc2)CC1`: -4.96% (inactive); `O=[N+]([O-])c1cccc(/C=N/Nc2nccnc2Cl)c1`: -0.09% (inactive).
Next, `COc1ccc(CN2CCC(N3CC(C)OC(C)C3)CC2)c(OC)c1` (stereo not drawn): 1.06% (inactive); `COc1cc(-c2ccc3oc(-c4ccsc4)c(C#CC4(O)CCCCC4)c3c2)cc(OC)c1OC`: 51.2% (inactive).
For the compound `CC(C)n1nnc2c(=O)oc3ccccc3c21`, the inhibition is 48% (inactive).
As for `CCn1nnc2c(=O)oc3ccccc3c21`, the inhibition was 28.6% (inactive).
Next, `CC1CC(C)CN(C(=O)Cn2nnc(-c3ccc(Br)cc3)n2)C1` (stereo not drawn): 2.83% (inactive); `CCOC(=O)Cn1c(=O)cc(C)c2cccc(C)c21`: 57.9% (inactive).
For `CCOC(=O)Cn1c(C)cc(=O)c2cccc(C)c21`, the inhibition was 16.2% (inactive).
As to `COc1ccc(CC(=O)NCc2nnc(SCC(=O)Nc3ccccc3)n2C)cc1`, the inhibition was 4.29% (inactive).
Next, `O=C(NCC(=O)N1CCN(c2ccccc2O)CC1)c1ccccc1`: 7.74% (inactive).
With `CCCCCCC1CC(CCc2nc(=S)[nH][nH]2)C(=O)O1` (stereo not drawn), the inhibition is -0.55% (inactive).
Turning to `COC(=O)c1cc(C(=O)NCC2CCCCC2)cc([N+](=O)[O-])c1`, the inhibition was -5.46% (inactive).
For the compound `O=C(NCC1CCCCC1)c1cccc([N+](=O)[O-])c1`, the inhibition is 4.44% (inactive).
The result for `CCOC(=O)C1(CC2CC2)CCN(Cc2cc(Cl)c(O)c(OC)c2)CC1` reads -1.14% (inactive).
`CCCCn1c(=O)c(C(=O)NCc2ccc(Cl)cc2)c(O)c2ccccc21`: the inhibition was 13% (inactive).
As for `O=[N+]([O-])c1cc(C(F)(F)F)cc([N+](=O)[O-])c1N1CCCNCC1`, the inhibition was -2.74% (inactive).
The result for `COc1ccc(N=Nc2ccc(O)c3ncccc23)cc1` reads 64.2% (inactive); that for `Cc1ccc(N=Nc2ccc(O)c3ncccc23)cc1`, 63.9% (inactive); that for `COc1ccc(OCCNC(=O)CCCO)cc1`, -4.06% (inactive).
On to `Cc1ccsc1/C=N/NC(=O)c1ccc(Cn2cc(Br)cn2)o1`, for which the inhibition is -7.92% (inactive).
With `O=C1Nc2cc(C(=O)NCC3CCCO3)ccc2S/C1=C/c1ccccc1F` (stereo not drawn), the inhibition was 2.49% (inactive).
Next, `COc1ccc(-c2csc(/C(C#N)=C\c3ccc(OC)c([N+](=O)[O-])c3)n2)cc1`: 11.1% (inactive).
The result for `COc1ccc(-c2csc(/C(C#N)=C\c3cccc([N+](=O)[O-])c3)n2)cc1` reads 9.75% (inactive); that for `Cc1ccc(C#CC[N+]2(C)CCCCC2)cc1`, -6.71% (inactive).
Take `C#CC[N+]1(CC#Cc2ccc(C)cc2)CCCCC1`: the inhibition was 6.8% (inactive).
The result for `Cc1ccc(/C=N/Nc2nnc(Cc3ccccc3)c(=O)[nH]2)o1` reads 0.24% (inactive); that for `CCOc1ccc(-c2cc(N)n(S(=O)(=O)c3cccc4nsnc34)n2)cc1`, -2.37% (inactive).
Next, `O=C(NCC(c1ccco1)N1CCOCC1)C1CCCCC1` (stereo not drawn): 1.93% (inactive).
With `O=C(CSc1ncnc2nc[nH]c12)c1ccc([N+](=O)[O-])cc1`, the inhibition is -8.27% (inactive).
Regarding `Cn1cnc([N+](=O)[O-])c1Sc1ncnc2nc[nH]c12`, the inhibition is 3.96% (inactive).
As to `COc1ccccc1C(=O)NC(=O)COC(=O)c1nc2nc(C)cc(C)n2n1`, the inhibition is -0.8% (inactive).
The result for `CCc1cc2c(=O)c(-c3nc4ccccc4n3C)c(C(C)C)oc2c(CN2CCN(C)CC2)c1O` reads 3.5% (inactive); that for `COc1ccc(N2C(=O)C(Cl)=C(Nc3ccccc3OC)C2=O)cc1`, -3.72% (inactive).
On to `CCOc1ccccc1NC1=C(Cl)C(=O)N(c2ccc(OC)cc2)C1=O`, for which the inhibition is -6.27% (inactive).
The result for `O=S(=O)(c1ccc2ccccc2c1)N1CCN(CCO)CC1` reads 4.19% (inactive); that for `Cc1ccc(S(=O)(=O)N(CC(=O)c2ccc(Cl)cc2)C(=O)N2CCN(C)CC2)cc1`, -5.16% (inactive); that for `COc1cccc(CC(NC(C)=O)C(=O)NC2CCN(S(=O)(=O)c3cccc4ccccc34)CC2)c1` (stereo not drawn), 1.8% (inactive).
The result for `COC(=O)c1ccc(NC(=O)CSCc2ccccc2C)cc1` reads 21.9% (inactive); that for `Cc1cccc(C)c1OCc1cc(C(=O)N2CCN(c3ccccc3)CC2C)no1` (stereo not drawn), 61.7% (inactive); that for `CCOc1ccccc1N1CCN(C(=O)c2cn(CC3CCCCC3)nn2)CC1`, 53.5% (inactive).
Turning to `Cc1ccnc(NC(=O)c2ccc(Cl)c(NC(=O)c3ccccc3C)c2)c1`, the inhibition was -1.18% (inactive).
Next, `O=C(Nc1ccon1)Nc1cccc(Cl)c1Cl`: -8.3% (inactive); `Cc1cc(C(=O)Nc2nc3ccc(S(C)(=O)=O)cc3s2)c(C)o1`: -11.6% (inactive).

What is called inhibition is the change of the read-out against control, counted positive when it falls.
